Assay outcomes as filed in PubChem BioAssay.
Sampled rows, rich in hits. Any-hit rate of the full collection: about 1.1%.
MOR-DOR ag-1: agonists of human mu-delta opioid receptor heterodimerization. activation, % at 9.3 µM. P35372+P41143. cells, OPRM1-OPRD1 heterodimerization, luminescence. hit rate 0.3% among 340,000;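 also: 0% = vehicle-treated cells and 100% = reference agonist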
OPRM1-OPRD1 inv: mu-delta opioid heterodimer inverse agonism | P35372+P41143 | cell-based MOR-DOR heterodimer luminescence | inhibition, % at 9.3 µM | hit rate 0.21% among 340,000; in the data active = inhibition above about 22%, passing the limit was not always enough;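 also: 0% = cells with DMSO and 100% = wells without cells with DMSO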
HTR5A ag: counter-screen for OPRM1-OPRD1 agonists: human HTR5A agonism. P47898. HTR5A agonist assay, luminescence, cell-based. activation, % at 9.3 µM. hit rate 0.61% among 340,000; in the data active = activation mostly above about 9.5%, no sharp cut-off; inactive = mostly below about 7.6%;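 also: 0% = cells with vehicle only and 100% = reference agonist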
Target sequence (P47898 whole entry, looked up): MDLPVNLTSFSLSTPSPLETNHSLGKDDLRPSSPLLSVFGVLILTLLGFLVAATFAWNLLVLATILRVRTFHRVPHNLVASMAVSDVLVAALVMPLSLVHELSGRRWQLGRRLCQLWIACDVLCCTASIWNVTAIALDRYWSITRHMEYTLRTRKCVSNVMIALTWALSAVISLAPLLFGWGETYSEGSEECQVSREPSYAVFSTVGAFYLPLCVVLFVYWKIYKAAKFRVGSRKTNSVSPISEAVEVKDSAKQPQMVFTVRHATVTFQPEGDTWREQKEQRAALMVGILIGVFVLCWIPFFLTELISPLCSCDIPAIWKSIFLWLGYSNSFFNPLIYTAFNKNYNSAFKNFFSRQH
HTR5A inv ctr: counter-screen for OPRM1-OPRD1 inverse agonists: human HTR5A inverse agonism. P47898. HTR5A cell line, luminescence. inhibition, % at 9.3 µM. hit rate 0.083% among 340,000; in the data active = inhibition mostly above about 23%, no sharp cut-off; inactive = mostly below about 18%;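 also: 0% = cells with DMSO and 100% = no-cell wells with DMSO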
MOR-DOR ag-2: promotes OPRM1-OPRD1 heterodimerization in HTR5A counter-screen; shares compounds with HTR5A ag; hit rate 13% among 800; activation, % at 9.3 µM; U2OS counter-screen cells, complementation luminescence, 3 h
HTR5A ag confirm: confirmation of human HTR5A agonists. shares compounds with HTR5A ag. HTR5A agonist cell assay, luminescence. activation, % at 9.3 µM. hit rate 17% among 800. AID 504915; in the data active = activation above about 17%;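 also: 0% = cells with vehicle only and 100% = full reference agonist response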
* = called active by the depositor; . = no result shown. Rule as the data show it, unless noted: active = activation above about 18%; inactive = the rest.

SMILES | MOR-DOR ag-1 | OPRM1-OPRD1 inv | HTR5A ag | HTR5A inv ctr | MOR-DOR ag-2 | HTR5A ag confirm
O=C(/C=C/c1cccnc1)c1ccc(F)c(F)c1 | -2 | 9 | 1 | -4 | . | .
CC(C)(C)c1ccc(C(=O)O/N=C(\N)c2ccccn2)cc1 | 9 | -48 | 57* | -138 | 5 | 4
COc1cc(C(=O)Nc2cc3c4c(c2)CC(=O)N4CCC3)cc(OC)c1OC | -2 | 11 | 6 | 16 | . | .
Cc1ccccc1C(=O)NNC(=O)c1cccc([N+](=O)[O-])c1 | 2 | -12 | 17* | 15 | 2 | 2
O=C(Nc1ncccn1)c1cc(-c2cccc(Br)c2)nc2ccccc12 | -3 | 12 | 2 | -5 | . | .
CCN(CCCNC(=O)C1CCCN(S(=O)(=O)CC)C1)c1cccc(C)c1 (stereo not drawn) | 3 | -16 | -3 | -19 | . | .
CCc1cc2c(COC(=O)c3cc(S(=O)(=O)N4CCOCC4)ccc3F)cc(=O)oc2cc1O | -3 | 12 | 0 | 0 | . | .
Nc1ncnc2nc(N3CCN(C(=O)c4ccccc4)CC3)[nH]c12 | -3 | 17 | 19* | -47 | 0 | -1
O=C(O/N=C1/CCSc2ccccc21)c1ccccc1 | 1 | -6 | 23* | -64 | 4 | 10
CCc1ccccc1OCC(=O)NNCC(=O)Nc1cccc(C#N)c1 | 0 | 1 | 1 | -19 | . | .
c1ccc2c(-c3csc(-c4ccncc4)n3)c[nH]c2c1 | 0 | 3 | 21* | -59 | 2 | -2
O=C(Oc1c(Cl)cc(Cl)c2cccnc12)c1cccs1 | 6 | -29 | 17* | 11 | 8 | -1
CCCCCN(C(=O)CCC(=O)OCc1cccc(F)c1)c1c(N)n(CCCC)c(=O)[nH]c1=O | -2 | 11 | -5 | -11 | . | .
CC(C)(c1ccccc1)c1ccc(OCCN2CCOCC2)cc1 | 1 | -4 | 14* | -54 | 128* | 1
CCCN1C(C)C(C(=O)OCC)=CN(Cc2ccc(Br)cc2)S1(=O)=O (stereo not drawn) | 0 | -2 | 0 | 0 | . | .
O=C(Oc1c(CN2CCOCC2)cc(Cl)c2cccnc12)c1cccs1 | 0 | -2 | -4 | 10 | . | .
COc1ccc(C)cc1NC(=O)COC(=O)c1ccc2c(c1)OCCO2 | 9 | -36 | 19* | -47 | -1 | 0
Oc1ccc(-c2csc(Nc3ccc4c(c3)OCO4)n2)c(O)c1 | 4 | -20 | 0 | 6 | . | .
Cc1ccc2cccc(OCC(=O)N(C)CC(=O)Nc3ccc(F)cc3)c2n1 | -5 | 19 | 16* | -41 | 1 | 2
COc1cc(Br)c(/C=C/c2ccc3cccc(O)c3n2)cc1OC | 2 | -8 | -1 | 5 | . | .
CCc1ccccc1N(CC(=O)NC1CCCC1)C(=O)CNC(=O)c1cccs1 | -1 | 6 | 5 | -16 | . | .
COc1ccc(CNC(=O)[C@H](C)NC(=O)[C@@H]2Cc3ccccc3CN2)cc1 | 0 | 1 | -1 | -36 | . | .
C/C(=N/NS(=O)(=O)c1ccc(Cl)cc1)c1ccc2c(c1)OCO2 | -3 | 17 | 15* | -7 | 3 | -1
Cc1ccc(-c2n[nH]c(=S)n2/N=C/C=C\c2ccccc2[N+](=O)[O-])cc1 | 3 | -13 | -4 | 9 | . | .
O=C(Nc1ccc2nc(SCc3ccc(Cl)cc3)sc2c1)c1ccccc1C(=O)N1CCOCC1 | 7 | -32 | 21* | -51 | 12 | 6
SMILES | MOR-DOR ag-1 | OPRM1-OPRD1 inv | HTR5A ag | HTR5A inv ctr | MOR-DOR ag-2 | HTR5A ag confirm
C/C(=N\NC(=O)CNc1ccccc1)c1ccccc1 | -1 | 3 | 18* | -49 | 0 | 0
Cc1ccc(OCC(=O)N(C)CC(=O)Nc2ccc(F)cc2)c([N+](=O)[O-])n1 | 2 | -16 | -4 | 12 | . | .
Cc1ccccc1NC(=O)C(=O)NCCc1c[nH]c2ccccc12 | 3 | -16 | 35* | -190 | 2 | 61*
NC(=O)C1=C(N=C2CCCCC2)CCCC1 | -3 | 15 | 18* | -69 | 0 | 6
Cc1ccccc1NC(=O)COc1coc(CN2CCCc3ccccc32)cc1=O | 2 | -11 | -4 | 9 | . | .
O=C1C2ON(c3ccccc3)C(c3ccncc3)C2C(=O)N1c1ccc(N2CCOCC2)cc1 (stereo not drawn) | -1 | 4 | 20* | -56 | -2 | -5
Cc1ccc(NC(=S)NCc2ccc(F)cc2)cc1 | 0 | 1 | 7 | -19 | . | .
CCN(CC)C(CNC(=O)CSc1nnnn1-c1c(C)cccc1C)c1ccco1 (stereo not drawn) | 1 | -6 | 20* | -55 | 3 | 29*
Cc1ccccc1NC(=O)c1cccc(NC(=O)c2ccccc2C(=O)O)c1 | -2 | 9 | -5 | 13 | . | .
CCC1(O)CC2CN(CCc3c([nH]c4ccccc34)C(C(=O)OC)(c3cc4c(cc3OC)N(C=O)C3C(O)(C(=O)OC)C(OC(C)=O)C5(CC)C=CCN6CCC43C65)C2)C1 (stereo not drawn) | -2 | 8 | 2 | -7 | . | .
CCC(=O)c1ccccc1OCC(=O)Nc1c(C)cccc1C | 0 | 0 | 16* | 12 | 1 | -6
S=C(NCCc1ccccc1)N/N=C/c1cccc(Cl)c1Cl | 0 | -1 | 3 | -7 | . | .
O=C1c2cc([N+](=O)[O-])ccc2-c2cc(Br)c(N=C(NO)C(F)(F)F)cc21 | 6 | -27 | 21* | -81 | 19* | 0
NCCCCc1ccc2ccc3cccc4ccc1c2c34 | 7 | -36 | 16* | -40 | 15 | 5
COc1cc(-c2nc3cnccn3c2Nc2ccc3c(c2)OCCO3)ccc1O | -1 | 5 | 10 | -26 | . | .
COc1cccc(N2CCN(C(=O)CCCCCn3c(=S)[nH]c4cc5c(cc4c3=O)OCO5)CC2)c1 | 8 | -40 | 21* | -79 | 6 | 21*
CC(=O)C1=C(C)NC(C)=C(C(C)=O)C1c1ccc(-c2ccccc2Cl)o1 | -1 | 4 | 23* | -56 | 1 | 2
CN(C)c1ccc(NC(=S)N2CCN(c3ncc(C(F)(F)F)cc3Cl)CC2)cc1 | 2 | -11 | 16* | -10 | 1 | 5
COc1ccc(OC)c(Nc2nc(N)nc(CCl)n2)c1 | 0 | -1 | 17* | -53 | 1 | 10
O=C1CC(c2ccccc2)Sc2ccccc2N1 (stereo not drawn) | -3 | 12 | 17* | -47 | 2 | 3
COc1ccc(CN(C(=O)CSc2nnc(-c3c[nH]c4ccccc34)o2)c2ccc(F)cc2)cc1OC | 4 | -23 | 16* | -44 | 27* | 1
Cc1ncccc1C(=O)N1CCCC(C(=O)c2ccc3c4c(cccc24)CC3)C1 (stereo not drawn) | -3 | 15 | -2 | 9 | . | .
COC(=O)c1cc(-c2c[nH]c3ccccc23)n[nH]1 | -2 | 7 | 30* | -160 | 10 | 0
CCc1nc2oc3ccccc3c(=O)c2c(=O)n1-c1ccccc1 | -4 | 21 | 14* | -4 | -2 | -3
Cc1onc(C(=O)N2CCN(c3ccccc3)CC2)c1[N+](=O)[O-] | -3 | 17 | 0 | 4 | . | .
CCOc1ccc(C(=O)N2CCN(Cc3ccccc3)CC2)cc1OCC | 0 | 0 | 16* | -1 | 4 | -1
